Source: ChEMBL document CHEMBL1961873, “Compounds: GSK PKIS; Assays: Nanosyn kinase panel” (2012)

Assays:
[1] = test system: Epidermal growth factor receptor (Homo sapiens), P00533 [T790M]; conditions: at 1 µM
[2] = test system: Epidermal growth factor receptor (Homo sapiens), P00533 [L858R,T790M]; conditions: at 0.1 µM
[3] = test system: Epidermal growth factor receptor (Homo sapiens), P00533 [L858R,T790M]; conditions: at 1 µM
[4] = molecular target: Ephrin type-A receptor 2 (Homo sapiens) (UniProt P29317); conditions: at 0.1 µM
Ephrin type-A receptor 2 (Homo sapiens), sequence (P29317 whole entry): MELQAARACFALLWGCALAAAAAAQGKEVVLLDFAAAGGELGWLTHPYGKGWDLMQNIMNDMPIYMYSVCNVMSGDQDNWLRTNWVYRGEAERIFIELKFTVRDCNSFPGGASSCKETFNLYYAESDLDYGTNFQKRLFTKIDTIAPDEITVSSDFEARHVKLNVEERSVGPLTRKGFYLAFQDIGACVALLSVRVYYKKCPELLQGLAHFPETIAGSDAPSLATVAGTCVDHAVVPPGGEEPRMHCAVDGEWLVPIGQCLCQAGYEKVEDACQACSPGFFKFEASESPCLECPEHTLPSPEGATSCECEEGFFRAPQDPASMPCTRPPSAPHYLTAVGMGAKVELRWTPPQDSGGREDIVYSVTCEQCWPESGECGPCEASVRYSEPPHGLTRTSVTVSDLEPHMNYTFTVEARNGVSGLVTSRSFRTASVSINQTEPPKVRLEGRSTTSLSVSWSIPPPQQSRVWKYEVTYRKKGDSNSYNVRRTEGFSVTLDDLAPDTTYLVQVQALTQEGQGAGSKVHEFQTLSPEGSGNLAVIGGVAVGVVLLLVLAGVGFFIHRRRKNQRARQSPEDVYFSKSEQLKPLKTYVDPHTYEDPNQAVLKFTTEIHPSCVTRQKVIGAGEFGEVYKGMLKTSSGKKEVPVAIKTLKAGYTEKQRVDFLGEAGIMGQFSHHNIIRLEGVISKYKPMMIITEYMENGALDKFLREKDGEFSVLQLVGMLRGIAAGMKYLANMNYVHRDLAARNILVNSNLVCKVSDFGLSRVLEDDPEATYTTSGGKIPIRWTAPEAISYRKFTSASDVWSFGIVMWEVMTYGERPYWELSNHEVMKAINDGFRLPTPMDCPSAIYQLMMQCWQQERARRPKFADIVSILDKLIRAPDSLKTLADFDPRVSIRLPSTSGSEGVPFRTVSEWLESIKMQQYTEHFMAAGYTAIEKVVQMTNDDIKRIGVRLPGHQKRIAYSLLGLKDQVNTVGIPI

[5] = molecular target: Ephrin type-A receptor 2 (Homo sapiens) (UniProt P29317); conditions: at 1 µM
[6] = molecular target: T1, Ephrin type-A receptor 3 (Homo sapiens) (UniProt P29320); conditions: at 0.1 µM
T1 sequence (whole entry): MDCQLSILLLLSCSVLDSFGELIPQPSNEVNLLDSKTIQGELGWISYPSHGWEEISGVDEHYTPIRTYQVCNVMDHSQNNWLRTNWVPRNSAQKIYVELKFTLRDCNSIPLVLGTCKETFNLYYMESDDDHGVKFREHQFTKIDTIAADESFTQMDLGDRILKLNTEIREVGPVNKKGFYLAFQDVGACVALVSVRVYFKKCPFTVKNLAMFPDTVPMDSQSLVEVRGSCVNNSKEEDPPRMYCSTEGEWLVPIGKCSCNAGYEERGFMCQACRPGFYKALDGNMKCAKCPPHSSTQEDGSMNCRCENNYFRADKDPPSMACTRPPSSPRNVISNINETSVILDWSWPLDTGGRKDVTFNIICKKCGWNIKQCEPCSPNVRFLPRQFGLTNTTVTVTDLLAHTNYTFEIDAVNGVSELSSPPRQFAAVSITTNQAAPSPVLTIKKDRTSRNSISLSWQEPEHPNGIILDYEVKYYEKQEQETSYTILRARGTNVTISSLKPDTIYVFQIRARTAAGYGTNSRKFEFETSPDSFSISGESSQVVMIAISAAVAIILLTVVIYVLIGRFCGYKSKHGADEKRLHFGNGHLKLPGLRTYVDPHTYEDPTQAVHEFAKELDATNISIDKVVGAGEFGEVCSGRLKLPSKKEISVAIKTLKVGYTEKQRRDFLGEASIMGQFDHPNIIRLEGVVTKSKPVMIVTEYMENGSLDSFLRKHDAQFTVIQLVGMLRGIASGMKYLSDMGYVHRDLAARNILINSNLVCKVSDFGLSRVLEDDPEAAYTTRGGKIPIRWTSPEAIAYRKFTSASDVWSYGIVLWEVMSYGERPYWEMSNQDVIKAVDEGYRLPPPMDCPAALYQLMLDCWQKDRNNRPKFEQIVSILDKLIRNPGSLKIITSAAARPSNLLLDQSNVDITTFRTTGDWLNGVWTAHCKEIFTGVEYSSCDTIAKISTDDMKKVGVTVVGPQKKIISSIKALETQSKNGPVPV

[7] = molecular target: T1, Ephrin type-A receptor 3 (Homo sapiens); conditions: at 1 µM
[8] = molecular target: Ephrin type-A receptor 4 (Homo sapiens) (UniProt P54764); conditions: at 0.1 µM
[9] = molecular target: Ephrin type-A receptor 4 (Homo sapiens) (UniProt P54764); conditions: at 1 µM
[10] = molecular target: T2, Ephrin type-B receptor 2 (Homo sapiens) (UniProt P29323); conditions: at 0.1 µM
T2 sequence (whole entry): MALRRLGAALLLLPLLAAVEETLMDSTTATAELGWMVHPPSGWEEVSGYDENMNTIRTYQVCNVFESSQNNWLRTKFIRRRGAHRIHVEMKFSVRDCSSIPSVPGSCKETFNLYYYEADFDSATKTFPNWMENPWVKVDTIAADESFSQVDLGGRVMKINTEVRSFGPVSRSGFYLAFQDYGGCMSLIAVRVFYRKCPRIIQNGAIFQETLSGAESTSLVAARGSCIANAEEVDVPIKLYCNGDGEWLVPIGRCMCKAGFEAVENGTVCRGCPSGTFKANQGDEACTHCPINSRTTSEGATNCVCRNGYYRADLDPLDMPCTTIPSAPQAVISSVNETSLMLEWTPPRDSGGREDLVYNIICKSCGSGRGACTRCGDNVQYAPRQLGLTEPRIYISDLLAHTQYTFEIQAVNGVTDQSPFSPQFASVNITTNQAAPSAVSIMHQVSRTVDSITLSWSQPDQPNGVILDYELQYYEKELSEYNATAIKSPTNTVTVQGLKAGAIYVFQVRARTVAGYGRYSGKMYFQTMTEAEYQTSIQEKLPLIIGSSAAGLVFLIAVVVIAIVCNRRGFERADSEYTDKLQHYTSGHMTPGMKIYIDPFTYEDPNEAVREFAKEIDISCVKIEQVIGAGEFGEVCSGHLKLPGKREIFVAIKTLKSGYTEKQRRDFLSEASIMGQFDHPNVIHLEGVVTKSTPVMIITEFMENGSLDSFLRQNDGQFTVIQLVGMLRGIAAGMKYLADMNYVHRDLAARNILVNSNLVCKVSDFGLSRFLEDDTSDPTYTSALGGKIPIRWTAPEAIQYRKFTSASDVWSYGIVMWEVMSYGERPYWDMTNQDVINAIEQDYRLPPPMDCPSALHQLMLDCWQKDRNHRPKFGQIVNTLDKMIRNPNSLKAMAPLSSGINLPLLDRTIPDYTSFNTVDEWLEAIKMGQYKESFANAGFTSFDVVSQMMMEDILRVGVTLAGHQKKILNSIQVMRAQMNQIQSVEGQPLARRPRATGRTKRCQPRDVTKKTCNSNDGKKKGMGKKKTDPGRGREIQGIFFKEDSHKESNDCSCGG

[11] = molecular target: T2, Ephrin type-B receptor 2 (Homo sapiens); conditions: at 1 µM
[12] = molecular target: T3, Ephrin type-B receptor 3 (Homo sapiens) (UniProt P54753); conditions: at 0.1 µM
T3 sequence (whole entry): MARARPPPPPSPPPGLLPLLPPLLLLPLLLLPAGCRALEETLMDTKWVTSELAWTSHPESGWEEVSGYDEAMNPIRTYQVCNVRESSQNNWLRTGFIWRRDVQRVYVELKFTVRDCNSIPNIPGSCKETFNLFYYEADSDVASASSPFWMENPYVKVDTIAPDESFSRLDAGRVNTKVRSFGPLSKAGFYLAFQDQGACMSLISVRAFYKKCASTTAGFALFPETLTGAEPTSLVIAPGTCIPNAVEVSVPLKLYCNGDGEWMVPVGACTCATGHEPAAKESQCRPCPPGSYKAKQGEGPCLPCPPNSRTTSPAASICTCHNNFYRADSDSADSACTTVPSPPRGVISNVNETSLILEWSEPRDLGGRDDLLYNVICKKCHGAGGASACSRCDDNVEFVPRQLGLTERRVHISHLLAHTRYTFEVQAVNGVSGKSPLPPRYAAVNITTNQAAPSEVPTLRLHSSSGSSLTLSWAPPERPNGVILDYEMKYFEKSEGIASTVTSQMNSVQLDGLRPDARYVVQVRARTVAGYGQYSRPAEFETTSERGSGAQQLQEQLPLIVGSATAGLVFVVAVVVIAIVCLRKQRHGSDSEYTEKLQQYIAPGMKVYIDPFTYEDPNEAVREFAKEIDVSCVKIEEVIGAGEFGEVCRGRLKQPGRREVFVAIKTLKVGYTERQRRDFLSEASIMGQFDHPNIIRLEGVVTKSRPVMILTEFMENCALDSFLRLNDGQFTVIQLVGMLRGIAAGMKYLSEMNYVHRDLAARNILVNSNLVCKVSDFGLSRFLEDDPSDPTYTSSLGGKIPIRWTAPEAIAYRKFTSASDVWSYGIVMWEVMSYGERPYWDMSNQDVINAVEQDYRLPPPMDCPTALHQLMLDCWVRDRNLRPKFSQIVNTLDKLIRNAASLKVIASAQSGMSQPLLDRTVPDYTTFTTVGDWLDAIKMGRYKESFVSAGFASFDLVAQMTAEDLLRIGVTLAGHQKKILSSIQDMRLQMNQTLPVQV

[13] = molecular target: T3, Ephrin type-B receptor 3 (Homo sapiens); conditions: at 1 µM
[14] = molecular target: T4, Ephrin type-B receptor 4 (Homo sapiens) (UniProt P54760); conditions: at 0.1 µM
T4 sequence (whole entry): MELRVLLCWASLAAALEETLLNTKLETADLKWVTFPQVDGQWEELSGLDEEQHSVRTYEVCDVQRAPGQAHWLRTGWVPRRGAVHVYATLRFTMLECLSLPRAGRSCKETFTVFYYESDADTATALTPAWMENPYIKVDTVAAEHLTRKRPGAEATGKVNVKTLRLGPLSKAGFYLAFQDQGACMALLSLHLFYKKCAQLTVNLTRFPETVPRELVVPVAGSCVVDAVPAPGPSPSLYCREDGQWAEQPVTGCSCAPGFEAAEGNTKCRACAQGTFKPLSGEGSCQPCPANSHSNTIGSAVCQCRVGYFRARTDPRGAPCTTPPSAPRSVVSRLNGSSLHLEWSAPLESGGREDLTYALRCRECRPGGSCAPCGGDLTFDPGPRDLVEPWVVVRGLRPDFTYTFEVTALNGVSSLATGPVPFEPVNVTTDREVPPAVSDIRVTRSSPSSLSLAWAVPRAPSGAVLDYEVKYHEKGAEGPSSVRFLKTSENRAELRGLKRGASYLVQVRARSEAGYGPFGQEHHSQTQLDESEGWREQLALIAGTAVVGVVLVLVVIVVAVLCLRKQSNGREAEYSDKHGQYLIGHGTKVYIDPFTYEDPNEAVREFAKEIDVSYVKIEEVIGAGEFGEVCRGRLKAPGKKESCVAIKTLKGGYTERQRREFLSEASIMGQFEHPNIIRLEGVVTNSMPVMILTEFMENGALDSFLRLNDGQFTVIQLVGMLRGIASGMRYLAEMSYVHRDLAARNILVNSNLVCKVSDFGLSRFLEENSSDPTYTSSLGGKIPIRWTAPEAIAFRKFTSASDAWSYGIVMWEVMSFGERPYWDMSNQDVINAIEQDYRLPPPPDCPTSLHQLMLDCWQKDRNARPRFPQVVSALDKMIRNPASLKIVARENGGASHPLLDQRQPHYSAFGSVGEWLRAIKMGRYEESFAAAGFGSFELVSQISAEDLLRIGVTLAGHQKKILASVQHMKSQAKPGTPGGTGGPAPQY

[15] = molecular target: T4, Ephrin type-B receptor 4 (Homo sapiens); conditions: at 1 µM
[16] = molecular target: Receptor tyrosine-protein kinase erbB-2 (Homo sapiens) (UniProt P04626); conditions: at 0.1 µM
[17] = molecular target: Receptor tyrosine-protein kinase erbB-2 (Homo sapiens) (UniProt P04626); conditions: at 1 µM
[18] = molecular target: Receptor tyrosine-protein kinase erbB-4 (Homo sapiens) (UniProt Q15303); conditions: at 0.1 µM
Receptor tyrosine-protein kinase erbB-4 (Homo sapiens), sequence (Q15303 whole entry): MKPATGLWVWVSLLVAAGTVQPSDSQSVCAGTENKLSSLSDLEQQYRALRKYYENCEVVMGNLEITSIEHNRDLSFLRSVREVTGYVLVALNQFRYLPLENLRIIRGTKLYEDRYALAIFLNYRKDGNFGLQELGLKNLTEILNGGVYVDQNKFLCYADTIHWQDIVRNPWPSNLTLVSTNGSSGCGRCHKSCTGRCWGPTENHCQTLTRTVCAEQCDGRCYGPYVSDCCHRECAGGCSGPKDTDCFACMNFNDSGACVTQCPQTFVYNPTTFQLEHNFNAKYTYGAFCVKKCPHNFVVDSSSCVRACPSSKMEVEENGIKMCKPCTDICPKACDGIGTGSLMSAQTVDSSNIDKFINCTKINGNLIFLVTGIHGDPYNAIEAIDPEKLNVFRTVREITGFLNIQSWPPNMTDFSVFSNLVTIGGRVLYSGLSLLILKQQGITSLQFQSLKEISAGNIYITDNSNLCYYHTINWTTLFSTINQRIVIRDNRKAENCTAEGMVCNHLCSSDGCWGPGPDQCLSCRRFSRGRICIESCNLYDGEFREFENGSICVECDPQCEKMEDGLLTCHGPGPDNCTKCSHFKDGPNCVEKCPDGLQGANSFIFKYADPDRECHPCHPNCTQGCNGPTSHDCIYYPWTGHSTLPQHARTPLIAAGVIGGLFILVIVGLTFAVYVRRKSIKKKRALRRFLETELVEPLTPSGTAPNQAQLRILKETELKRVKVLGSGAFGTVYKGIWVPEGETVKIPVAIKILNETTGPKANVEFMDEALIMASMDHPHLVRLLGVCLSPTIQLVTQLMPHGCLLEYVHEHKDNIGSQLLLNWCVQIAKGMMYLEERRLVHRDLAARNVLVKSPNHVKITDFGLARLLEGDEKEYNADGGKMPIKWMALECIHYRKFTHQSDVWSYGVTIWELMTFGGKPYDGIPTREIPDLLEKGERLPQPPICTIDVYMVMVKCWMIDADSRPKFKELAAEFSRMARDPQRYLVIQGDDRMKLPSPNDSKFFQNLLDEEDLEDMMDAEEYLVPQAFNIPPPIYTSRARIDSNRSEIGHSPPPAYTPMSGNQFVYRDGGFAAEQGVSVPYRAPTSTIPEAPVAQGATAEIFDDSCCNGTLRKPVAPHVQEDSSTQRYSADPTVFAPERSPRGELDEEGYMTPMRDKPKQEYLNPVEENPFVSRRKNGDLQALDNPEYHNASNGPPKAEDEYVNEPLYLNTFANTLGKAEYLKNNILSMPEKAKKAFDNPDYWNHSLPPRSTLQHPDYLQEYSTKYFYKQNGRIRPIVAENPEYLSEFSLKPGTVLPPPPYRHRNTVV

[19] = molecular target: Receptor tyrosine-protein kinase erbB-4 (Homo sapiens) (UniProt Q15303); conditions: at 1 µM
[20] = molecular target: Tyrosine-protein kinase Fer (Homo sapiens) (UniProt P16591); conditions: at 0.1 µM;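 also: reported figures are averaged percent inhibition of FER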
Tyrosine-protein kinase Fer (Homo sapiens), sequence (P16591 whole entry, looked up): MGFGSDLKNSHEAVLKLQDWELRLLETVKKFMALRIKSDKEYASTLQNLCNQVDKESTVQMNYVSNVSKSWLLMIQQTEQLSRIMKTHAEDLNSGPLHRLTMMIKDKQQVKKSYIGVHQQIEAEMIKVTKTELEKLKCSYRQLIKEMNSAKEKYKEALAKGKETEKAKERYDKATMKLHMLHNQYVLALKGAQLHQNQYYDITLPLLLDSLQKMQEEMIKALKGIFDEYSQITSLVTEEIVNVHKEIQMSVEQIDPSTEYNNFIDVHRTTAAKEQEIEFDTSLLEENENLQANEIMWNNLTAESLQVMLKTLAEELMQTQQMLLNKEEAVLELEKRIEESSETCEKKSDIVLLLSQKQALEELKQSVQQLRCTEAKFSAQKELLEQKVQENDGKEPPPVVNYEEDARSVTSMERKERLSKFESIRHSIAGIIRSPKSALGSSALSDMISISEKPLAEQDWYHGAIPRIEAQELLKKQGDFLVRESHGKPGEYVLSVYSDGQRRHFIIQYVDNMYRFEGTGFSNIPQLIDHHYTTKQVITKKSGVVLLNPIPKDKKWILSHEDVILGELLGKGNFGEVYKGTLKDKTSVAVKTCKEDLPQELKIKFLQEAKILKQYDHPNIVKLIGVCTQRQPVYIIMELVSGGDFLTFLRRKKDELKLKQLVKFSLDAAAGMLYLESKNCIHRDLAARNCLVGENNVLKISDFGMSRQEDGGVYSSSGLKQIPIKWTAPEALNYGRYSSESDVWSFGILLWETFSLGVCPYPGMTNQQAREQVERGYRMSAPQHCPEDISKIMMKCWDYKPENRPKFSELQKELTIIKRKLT

Epidermal growth factor receptor (Homo sapiens), P00533 [T790M], sequence (P00533 whole entry T790M): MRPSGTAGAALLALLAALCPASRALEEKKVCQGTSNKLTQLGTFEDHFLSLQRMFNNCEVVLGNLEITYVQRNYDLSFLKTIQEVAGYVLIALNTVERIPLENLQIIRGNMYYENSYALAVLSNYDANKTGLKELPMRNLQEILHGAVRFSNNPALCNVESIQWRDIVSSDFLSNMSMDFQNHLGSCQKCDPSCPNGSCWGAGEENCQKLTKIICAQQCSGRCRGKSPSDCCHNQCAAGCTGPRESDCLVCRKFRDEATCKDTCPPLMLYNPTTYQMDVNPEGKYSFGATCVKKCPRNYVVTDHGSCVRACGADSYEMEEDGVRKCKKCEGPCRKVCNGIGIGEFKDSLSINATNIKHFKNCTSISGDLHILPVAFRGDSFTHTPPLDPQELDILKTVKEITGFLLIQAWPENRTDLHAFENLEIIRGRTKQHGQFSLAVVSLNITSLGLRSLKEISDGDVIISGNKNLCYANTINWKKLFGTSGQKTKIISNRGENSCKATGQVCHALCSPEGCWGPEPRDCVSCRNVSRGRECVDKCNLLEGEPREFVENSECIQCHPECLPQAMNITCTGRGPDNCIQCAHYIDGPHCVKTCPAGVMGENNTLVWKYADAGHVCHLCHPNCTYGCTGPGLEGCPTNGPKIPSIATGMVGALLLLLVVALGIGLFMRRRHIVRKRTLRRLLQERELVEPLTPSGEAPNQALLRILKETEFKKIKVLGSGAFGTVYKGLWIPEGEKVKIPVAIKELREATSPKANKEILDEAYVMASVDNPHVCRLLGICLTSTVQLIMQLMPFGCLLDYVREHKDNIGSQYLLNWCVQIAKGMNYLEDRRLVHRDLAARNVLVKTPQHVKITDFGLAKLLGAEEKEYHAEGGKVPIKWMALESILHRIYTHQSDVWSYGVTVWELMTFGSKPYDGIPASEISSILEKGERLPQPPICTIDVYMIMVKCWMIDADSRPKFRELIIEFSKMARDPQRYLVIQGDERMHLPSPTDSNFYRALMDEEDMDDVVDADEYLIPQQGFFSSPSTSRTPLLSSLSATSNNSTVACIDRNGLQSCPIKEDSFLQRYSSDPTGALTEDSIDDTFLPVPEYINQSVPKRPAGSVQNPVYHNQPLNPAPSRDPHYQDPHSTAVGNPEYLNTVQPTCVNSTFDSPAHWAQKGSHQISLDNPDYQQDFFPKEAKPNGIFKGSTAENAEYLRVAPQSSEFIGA

Row | Compound | inhibition [1] [%] | inhibition [2] [%] | inhibition [3] [%] | inhibition [4] [%] | inhibition [5] [%] | inhibition [6] [%] | inhibition [7] [%] | inhibition [8] [%] | inhibition [9] [%] | inhibition [10] [%] | inhibition [11] [%] | inhibition [12] [%] | inhibition [13] [%] | inhibition [14] [%] | inhibition [15] [%] | inhibition [16] [%] | inhibition [17] [%] | inhibition [18] [%] | inhibition [19] [%] | inhibition [20] [%]
1 | O=C(Nc1n[nH]c2nc(-c3ccco3)ccc12)C1CC1 | -1.02 | 0.52 | -1.34 | -1.58 | 2.15 | 1.58 | 2.28 | 6.1 | 7.98 | 6.87 | 12.7 | 3.53 | 2.4 | 0.45 | 4.02 | 0.39 | 0.71 | 2.93 | 2 | 0.52
2 | COc1cc(C)c(N(C)C(=O)CN(C)C)cc1Nc1nc(Nc2cccc(F)c2C(N)=O)c2cc[nH]c2n1 | 1.09 | -0.19 | 1.92 | -2.68 | -4.61 | -1.1 | -3.2 | 3.77 | -1.31 | 2.81 | 4.5 | -1.17 | -3.39 | -2.25 | -3.91 | -0.03 | -3.53 | 4.41 | 4.97 | 9.81
3 | Fc1ccc(-c2ncn(C3CCNCC3)c2-c2ccnc(Oc3ccc(F)c(F)c3)n2)cc1 | 1.67 | 2.65 | 1.47 | -2.47 | -2.72 | -1.56 | 0.81 | 6.95 | 9.68 | 6.59 | 8.76 | -0.46 | 1.58 | -4.11 | 0.57 | 3.82 | 3.63 | 1.82 | 5.03 | 1.43
